Test in all cases: NCI-60 one-dose screen, 48 h (100 = growth as untreated, 0 = no growth, -100 = all killed)
One test relates to NCI-H23 lung. Conditions: 10 µM unless noted.
The subject of a further test is NCI-H226 lung. To be noted: 10 µM unless noted.
A further test relates to NCI-H322M lung. To be noted: 10 µM unless noted.
Another test relates to HOP-62 NSCLC. Conditions: 10 µM unless noted.
In the next test the test system is NCI-H460 lung. To be noted: 10 µM unless noted.
The next test relates to HOP-92 NSCLC. Conditions: 10 µM unless noted.
In another test the test system is NCI-H522 lung. To be noted: 10 µM unless noted.
In another test the test system is A549/ATCC NSCLC. Conditions: 10 µM unless noted.
For another test, the system named is 786-0 renal. To be noted: 10 µM unless noted.
Another test deals with COLO 205 colon. To be noted: 10 µM unless noted.
In a further test the test system is DU-145 prostate. Conditions: 10 µM unless noted.
The test system of another test is K-562 leukemia. Conditions: 10 µM unless noted.
In a further test the test system is MALME-3M melanoma. To be noted: 10 µM unless noted.
Another test relates to MDA-MB-231 breast. Conditions: 10 µM unless noted.
A further test deals with RXF 393 renal. To be noted: 10 µM unless noted.
The next test concerns SF-268 CNS. To be noted: 10 µM unless noted.
A further test relates to SF-295 CNS. To be noted: 10 µM unless noted.
Another test has as its system SF-539 CNS. Conditions: 10 µM unless noted.
In a further test the test system is UACC-257 melanoma. Conditions: 10 µM.
Another test has as its system M14 melanoma. To be noted: 10 µM unless noted.

Structures are written as SMILES. The panel holds about 83,000 compounds, 20% with a hit somewhere; the sample as a whole holds those more often.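 Percent growth is the endpoint: 0 to 100 indicates growth inhibition (40 means 60% inhibition), 0 means no net growth, and negative values indicate cell death.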 Values without a mark were called inactive. Calls of active or inactive are those of the source. The calls were made as follows: active = growth percent below 10; inactive = the rest.

In the case of `COc1ccc(Cn2cc3c(c2-c2cc(OC)c(OC)c(OC)c2)CCCc2cnoc2-3)cc1`, the growth with NCI-H23 lung was 32.5%; with NCI-H226 lung, 53.6%; in the test with NCI-H322M lung, 39.6%; in the test on HOP-62 NSCLC it was 43.2%; in the test on NCI-H460 lung it was 7.42% (active); in the test with HOP-92 NSCLC, 50.6%. For the same compound, the growth is 10.4% with NCI-H522 lung; 33.6% in the test with A549/ATCC NSCLC; 37.1% with 786-0 renal; -0.67% (active) in the test with COLO 205 colon; 17.4% in the test on DU-145 prostate; 10.2% with K-562 leukemia. Besides, the growth with MALME-3M melanoma was 57.5%; in the test on MDA-MB-231 breast, 32.4%; with RXF 393 renal, -2.75% (active); with SF-268 CNS it was 57.7%; in the test with SF-295 CNS, 5.29% (active); with SF-539 CNS, 2.82% (active). For the same compound, the growth is 81.5% with UACC-257 melanoma and 2.98% (active) with M14 melanoma.

On to `O=C1c2c(c3c4cccnc4[nH]c3c3ccc4ccccc4c23)C(=O)N1CCN1CCCCC1`, for which the growth is 29.3% in the test on NCI-H23 lung; 64.6% in the test on NCI-H226 lung; 69.6% in the test with NCI-H322M lung; 36.6% in the test on HOP-62 NSCLC; 12.5% in the test with NCI-H460 lung; 70.4% with HOP-92 NSCLC. Further, the growth with NCI-H522 lung is 63%; in the test with A549/ATCC NSCLC, 46.8%; in the test on 786-0 renal, 52.6%; in the test on COLO 205 colon, 69.4%; in the test on DU-145 prostate, 41.7%; with K-562 leukemia, 40.5%. Also, the growth is 77% with MALME-3M melanoma; 96% in the test with MDA-MB-231 breast; 70.5% in the test with RXF 393 renal; 43.2% in the test on SF-268 CNS; 28.5% in the test with SF-295 CNS; 54.2% in the test with SF-539 CNS. For the same compound, the growth in the test on UACC-257 melanoma was 94%; in the test on M14 melanoma, 45.8%.

As to `O=C1CSC(=O)N1Cc1cc2ccccc2nc1Cl`, the growth with NCI-H23 lung is 99.7%; with NCI-H226 lung, 102%; with NCI-H322M lung it was 108%; in the test with HOP-62 NSCLC, 101%; in the test with NCI-H460 lung, 106%; with HOP-92 NSCLC, 94.5%. Besides, the growth in the test on NCI-H522 lung is 94.3%; in the test on A549/ATCC NSCLC, 99.6%; with 786-0 renal it was 100%; in the test on COLO 205 colon it was 109%; with DU-145 prostate, 104%; in the test on K-562 leukemia it was 99.8%. The growth was 94.2% in the test with MALME-3M melanoma; 103% with MDA-MB-231 breast; 96% in the test on RXF 393 renal; 99.1% in the test on SF-268 CNS; 101% in the test with SF-295 CNS; 108% in the test with SF-539 CNS. In addition, the growth in the test with UACC-257 melanoma and in the test with M14 melanoma was 103% in each case.

Take `Cc1cn(-c2cc(NC(=O)c3cncc(C#Cc4cnc5ccc(OCCCS(C)(=O)=O)nn45)c3)cc(C(F)(F)F)c2)cn1`: the growth in the test on NCI-H23 lung was -5.32% (active); in the test on NCI-H226 lung, 4.42% (active); in the test on NCI-H322M lung it was 24.4%; with HOP-62 NSCLC, 25.5%; in the test with NCI-H460 lung it was 18.6%; in the test with HOP-92 NSCLC it was -34.5% (active). Also, the growth with NCI-H522 lung is 3.59% (active); in the test on A549/ATCC NSCLC it was 48%; in the test with 786-0 renal it was 12.4%; in the test on COLO 205 colon, -30.3% (active); with DU-145 prostate, 12.6%; in the test with K-562 leukemia, 11%. Also, the growth in the test with MALME-3M melanoma was 11.7%; with MDA-MB-231 breast it was 14.4%; in the test on RXF 393 renal, -74.5% (active); in the test on SF-268 CNS, -5.33% (active); in the test with SF-295 CNS, 54.6%; in the test on SF-539 CNS, 6.3% (active). Further, the growth in the test on UACC-257 melanoma was 64.4%; in the test with M14 melanoma, 18%.

On to `COc1cc(/C=C/C(=O)c2ccc(NC(=O)COc3cccc4cccnc34)cc2)cc(OC)c1OC`, for which the growth is 78.7% in the test with NCI-H23 lung; 88.7% in the test with NCI-H226 lung; 90.4% in the test with NCI-H322M lung; 114% in the test on HOP-62 NSCLC; 72.5% in the test on NCI-H460 lung; 90.1% with HOP-92 NSCLC. For the same compound, the growth with NCI-H522 lung was 80.4%; in the test with A549/ATCC NSCLC, 87.1%; in the test on 786-0 renal it was 89%; in the test with COLO 205 colon it was 100%; with DU-145 prostate it was 78.1%; in the test with K-562 leukemia, 34.1%. Further, the growth in the test on MALME-3M melanoma was 70.2%; in the test with MDA-MB-231 breast, 73.7%; with RXF 393 renal, 86.7%; with SF-268 CNS it was 81.6%; in the test with SF-295 CNS, 90.8%; with SF-539 CNS, 72.3%. Besides, the growth with UACC-257 melanoma was 74.6%; with M14 melanoma it was 91.4%.

Take `CCCCCCNC(=O)Oc1ccc(/C(=C(\C)c2ccc(OC)cc2)c2ccc(OCCN(C)C)cc2)cc1`: the growth with NCI-H23 lung was 84.4%; in the test with NCI-H226 lung, 105%; in the test with NCI-H322M lung, 89%; with HOP-62 NSCLC, 89.8%; with NCI-H460 lung it was 67.6%; in the test with HOP-92 NSCLC, 50.4%. Moreover, the growth with NCI-H522 lung is 98%; in the test on A549/ATCC NSCLC it was 74.7%; with 786-0 renal, 62.3%; in the test on COLO 205 colon, 90.4%; in the test with DU-145 prostate, 96.8%; in the test on K-562 leukemia, 9.79% (active). The growth with MALME-3M melanoma is 1.42% (active); in the test on MDA-MB-231 breast, 71.8%; in the test on RXF 393 renal, 52.1%; with SF-268 CNS, 78.3%; with SF-295 CNS, 80.8%; in the test on SF-539 CNS, 45.3%. For the same compound, the growth in the test on UACC-257 melanoma was 9.83% (active); with M14 melanoma, 6.24% (active).

In the case of `COc1ccc(OC)c(NC2=C(Cl)C(=O)C(C)=C(C)C2=O)c1`, the growth was 85.8% in the test on NCI-H23 lung; 84.2% in the test with NCI-H226 lung; 103% in the test on NCI-H322M lung; 92.1% with HOP-62 NSCLC; 98.4% in the test with NCI-H460 lung; 96.6% with HOP-92 NSCLC. The growth in the test on NCI-H522 lung is 87.2%; in the test on A549/ATCC NSCLC it was 101%; in the test on 786-0 renal it was 102%; in the test with COLO 205 colon it was 107%; in the test with DU-145 prostate, 104%; in the test on K-562 leukemia, 55.8%. Also, the growth in the test with MALME-3M melanoma is 98.7%; in the test on MDA-MB-231 breast, 76.6%; in the test with RXF 393 renal, 107%; in the test with SF-268 CNS it was 93.9%; with SF-295 CNS, 100%; with SF-539 CNS, 99%. Moreover, the growth was 86.8% in the test on UACC-257 melanoma and 97.8% in the test on M14 melanoma.

The values are drawn from PubChem BioAssay (NCI).
